# Experimental data from PubChem BioAssay (NCI).
# About 83,000 compounds went through this panel and 20% of them were active in at least one assay; those are over-represented in the sample as a whole.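 Compound tested at a single concentration for 48 hours in 96-well plates; a percent growth value below 10 was scored as active.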 Unmarked numbers belong to inactive results. Active and inactive are the calls of the source.
# Test system: OVCAR-4 ovarian
# Assay: NCI-60 one-dose screen, 48 h (100 = growth as untreated, 0 = no growth, -100 = all killed)
# Settings: 10 µM unless noted
# Procedure: Growth inhibition of the OVCAR-4 human tumor cell line is measured as a screen for anti-cancer activity. Cells are grown in 96 well plates and exposed to the test compound for 48 hours. Compounds are tested at a single concentration, which is 10^-5 M for most compounds. The reported endpoint is percent growth (GI% or GIPRCNT), where numbers from 0 - 100% represent growth inhibition, and numbers from -100% - 0 represent cell death. For example, a value of 40 represents 60% growth inhibition. A value of 0 means no net growth occurred over the course of the experiment. A value of -40 indicates 40% of cells at the beginning of the experiment died by the end of the experiment. A value of -100 means all cells are dead at the end of the experiment.
# NCI-60 Human Tumor Cell Lines Screen was performed using the standard one-dose NCI protocol, which is described in more detail at https://dtp.cancer.gov/discovery_development/nci-60/default.htm.
# Compounds with GIPRCNT values below 10 were considered active. Activity score was based on GIPRCNT using the following formula: […]
# Score is 0 for GIPRCNT values of 100 or above, 50 for GIPRCNT values of 0, and 100 for GIPRCNT values of -100.
row,Compound,growth
1,O=C1CC(c2ccc(O)c(O)c2)Oc2cc(O)c([C@@H]3O[C@H](CO)[C@@H](O)[C@H](O)[C@H]3O)c(O)c21 (stereo not given in full),101%
2,COc1cc2cc(c1Cl)N(C)C(=O)C[C@H](OC(=O)[C@H](C)N(C)C(=O)CCS)C[C@]1(C)O[C@H]1[C@H](C)[C@@H]1C[C@@](O)(NC(=O)O1)[C@H](OC)/C=C/C=C(\C)C2,28.8%
3,COc1ccc2nc(-c3ccc(Cl)cc3)cc(C(=O)N3N=C(c4ccc(N)cc4)CC3c3ccccc3)c2c1 (stereo not given),65.8%
4,CCCCC1=c2c([nH]c3ccc(OC)cc23)=NC2C=CC=NC12 (stereo not given),80.3%
5,CC(C)(C#N)c1cc(F)cc(C(=O)Nc2cc(Nc3ncccc3-c3ncnc4nc[nH]c34)ccc2F)c1,70.3%
6,O=C(Nc1cc(Nc2ncccc2-c2ncnc3nc[nH]c23)ccc1F)c1cc(C(F)(F)F)cc(C(F)(F)F)c1,-48.5% (active)
7,COc1cc(C(=O)Nc2cc(OC)c3ccn(C)c3c2)cc2c1C[C@]1(C)CC[C@@H](O)C(C)(C)[C@H]1O2,54.8%
8,CCCn1c(N)c(C(N)=O)sc1=S,111%
9,N#Cc1nc(-c2ccccc2)oc1S(=O)(=O)NCC(c1ccc(Cl)cc1)N1CCCCC1 (stereo not given),99.3%
10,Cc1nccc2c3ccc(OCc4cn(-c5ccc(Br)cc5)nn4)cc3n(CC(C)C)c12,58.8%
11,COc1ccc(C2C(c3ccccc3)C(=O)N2c2cc(OC)c(OC)c(OC)c2)cc1I (stereo not given),39.8%
12,COc1ccc(-c2cc(-c3nnc(SCC(=O)Nc4ccc(C(C)=O)cc4)o3)c3ccccc3n2)cc1,-49.6% (active)
13,O=C(Nc1cc(Br)ccn1)c1cc2cc(Nc3nc(-c4ccccc4)nc4ccccc34)ccc2oc1=O,111%
14,COc1ccc(-c2nc(C#N)c(NCC(c3ccc(Cl)cc3)N3CCCCC3)o2)cc1 (stereo not given),87.5%
15,Cc1cc(C)c2nc(Nc3nc(C)c(C)c(=O)[nH]3)nc(C)c2c1,20.8%
16,COc1cc(-c2csc(NC(=O)Nc3ccc(Cl)cc3)n2)cc(OC)c1OC,9.02% (active)
17,CC(=O)Oc1ccc(O)cc1,105%
18,COc1ccc(-c2nnc(N3CCN(C(=O)CN4CCN(c5ccccc5)CC4)CC3)nc2-c2ccc(OC)cc2)cc1,24.4%
19,COc1cc(C(=O)N2CCN(c3ccccc3OC)CC2)c(NC(=O)c2cnccn2)cc1OCc1ccccc1,79%
20,C=C1C(=O)O[C@H]2[C@H]1CC/C(COC(=O)c1cccnc1)=C\CC[C@@]1(C)O[C@@H]21,70%

row,Compound,growth
1,O=C1Nc2ccc(Br)cc2/C1=N\N=C/c1cn(Cc2ccccc2)c2ccccc12,84.3%
2,C=C(C)[C@@H]1CCC=C2CC[C@]3(C)[C@H](CC[C@@H]4[C@@]5(C)CCCNC(C)(C)[C@@H]5CC[C@]43C)[C@H]21,36.7%
3,Cc1ccc2nc3nc4ccc[nH]c4cc3c2c1,65.8%
4,O=C(O)c1cc(N=Nc2ccc(-c3ccc(N=Nc4c(S(=O)(=O)O)cc5ccc(Nc6ccccc6)cc5c4O)cc3)cc2)ccc1O,102%
5,Nc1ccc(C2=NN(C(=O)c3cc(-c4ccc(Cl)cc4)nc4ccccc34)C(c3ccccc3)C2)cc1 (stereo not given),63.1%
6,CC(=O)c1cc2c(N)c(C(=O)Nc3ccccn3)sc2nc1C,99.4%
7,COc1cc(/C=C/C(=O)/C=C/c2cc3ccc(Cl)cc3n(Cc3ccccc3)c2=O)ccc1O,25.8%
8,CCOC(=O)c1c(-c2ccc(O)cc2)c(C#N)c2c(C#N)c(N)nn2c1N,81%
9,O=C(O)c1ccc(-n2cc(/C=N/Nc3ccc(Cl)cc3Cl)c(-c3ccccc3)n2)cc1,87.3%
10,Cc1cccc(C)c1Nc1nnc(-c2ccc(F)cc2)o1,103%
11,c1ccc(-c2n(Cc3ccc4ccccc4n3)cc[n+]2Cc2ccc3ccccc3n2)cc1,32.9%
12,CN1CCN(C(=O)[C@@]2(C)CC[C@]3(C)CC[C@]4(C)C(=CC[C@@H]5[C@@]6(C)CC[C@H](OC(=O)c7cccnc7)C(C)(C)[C@@H]6CC[C@]54C)[C@@H]3C2)CC1,35.2%
13,CC(=O)Nc1nc2c(c(N)c1C#N)C(c1cccc(Cl)c1)C1=C(CCCC1=O)N2c1sc2c(c1C#N)CCCC2 (stereo not given),57.5%
14,NS(=O)(=O)c1ccc(-n2ncc(NC(=O)Nc3ccc(S(=O)(=O)Nc4nccs4)cc3)c2-c2ccccc2)cc1,101%
15,Cc1cnc(SCc2ccc(Cl)cc2Cl)nc1Nc1ccc(Cl)c(Cl)c1,93.9%
16,O=C(O)C(C(=O)O)c1cccc2ccccc12,100%
17,CCOc1ccccc1C(=O)/C=C/c1cc2ccccc2[nH]c1=O,32.3%
18,O=C1NN(c2ccccc2)C(c2ccc3c(c2)OCO3)N2CCC[C@@H]12 (stereo not given in full),108%
19,C=C1C(=O)O[C@H]2[C@H]1CC/C(COC(=O)c1c[nH]c3ccccc13)=C\CC[C@@]1(C)O[C@@H]21,-90.6% (active)
20,C=C(C)[C@@H]1CC[C@]2(C(=O)O)CC[C@]3(C)[C@H](CC[C@@H]4[C@@]5(C)C[C@@H](CC#Cc6ccccc6)C(=O)C(C)(C)[C@@H]5CC[C@]43C)[C@@H]12,41.3%
